From PubChem BioAssay (NCATS)
Inconclusive results are not listed. Values without a mark were called inactive. Calls of active or inactive are those of the source. Calls follow the shape of the dose curve; as a rule, active = well fitted cell-killing curve with a large enough effect; inconclusive = small, poorly fitted or top-dose-only effect; inactive = no such curve, though single readings can be large or run the other way.

Experiment: qHTS of pediatric cancer cell lines to identify multiple opportunities for drug repurposing: Primary screen for Rh41 cells (AID 1347108); also: nearly all actives have a fitted effect of over 70% in size;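 as to activity change, negative = cytotoxic: luminescence drop marks cytotoxic hits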
Conditions: Rh41 rhabdomyosarcoma viability, CellTiter-Glo luminescence, 48 h; series mostly up to 46 µM; activity change, negative = cytotoxic: at the top concentration
Excerpt: Drug repurposing or repositioning has been offered as a strategy for drug development in oncology programs. This approach has special potential for childhood cancers and other rare or orphan diseases, where the expected return on new drug development has been a disincentive to pharmaceuticals. […] In this project we exploit the poly-pharmacology of drugs to discover new indications via phenotypic screening of a panel of 19 well-characterized cell lines derived from solid tumors seen in children and adolescents. The goal is to identify approved drugs with previously unrecognized anticancer properties that has the potential to reveal new mechanisms and biological processes involved in carcinogenesis or drug resistance. We employed a titration-based paradigm (quantitative high-throughput screening or qHTS), where all compounds were tested at multiple concentrations for their effect on cell viability. Concentration-response curves (CRCs) were derived directly from the primary screen, and both potency and efficacy values were used to identify compounds with robust bioactivity profiles. We screened the NIH Chemical Genomics Center (NCGC) Pharmaceutical Collection (NPC) and Mechanism Interrogation Plate (MIPE) small molecule collections of approved and investigational compounds against these cell lines; and measured metabolically active cells after 48 hours of compound treatment as a proxy for cell viability. […] Assay Submitter: Nathalia J. Martinez, National Center for Advancing Translational Sciences, National Institutes of Health, Rockville, MD, USA; email: natalia.martinez@nih.gov Shen, M et al. Quantitative high-throughput phenotypic screening of pediatric cancer cell lines identifies multiple opportunities for drug repurposing. Oncotarget 2017 Dec 19;9(4):4758-4772. PMID 29435139.
The cells were obtained from University of North Carolina (UNC), Pediatric Preclinical Testing Program (PPT), and Coriell Institute (CI). qHTS cell viability assay: Cells were assayed in growth media at a density of 500-1,000 cells/well. Five microliters of cells were dispensed into 1,536-well, white, solid-bottom, TC-treated plates (Greiner Bio One) using a multidrop dispenser and incubated at 37 degrees C, 5% CO2, under a humidified atmosphere for 5 hours. Twenty-three nanoliters of compounds and controls (neutral control DMSO or positive control bortezomib at final concentration of 2.3 µM) were subsequently transferred by Kalypsys pintool. For primary screens, the MIPE collection was tested at 11-point dilutions (final concentrations range from 0.78 nM to 46 µM) and the NPC collection at 8-point dilutions (final concentrations range from 0.59 nM to 46 µM). Compounds tested in follow-up screens were assayed at 11-point dilutions. Cells were incubated for 48 hours, followed by addition of 3 µL of CellTiter-Glo (Promega). After a 15 min incubation at room temperature, samples were analyzed for luminescence intensity using a ViewLux High-throughput CCD imager equipped with clear filters.
Potency is read from the fitted curve at half-maximal effect.

Row | Structure (SMILES) | activity change, negative = cytotoxic | Potency
1 | Nc1nc2ncc(CNc3ccc(C(=O)N[C@@H](CCC(=O)O)C(=O)O)cc3)nc2c(=O)[nH]1 | 31.7% | 
2 | CC(=O)OCC(=O)[C@@]1(O)[C@H](C)C[C@H]2[C@@H]3CCC4=CC(=O)C=C[C@]4(C)[C@@]3(F)[C@@H](O)C[C@@]21C | 4.07% | 
3 | Cc1cc(O)c(C(C)C)cc1Cl | 34.5% | 
4 | Nc1ccn([C@@H]2O[C@H](CO)[C@@H](O)C2(F)F)c(=O)n1 | -2.2% | 
5 | CCC(C(=O)OCCN(CC)CC)c1ccccc1 (stereo not given) | 16.7% | 
6 | CCCCC1=NC2(CCCC2)C(=O)N1Cc1ccc(-c2ccccc2-c2nn[nH]n2)cc1 | 35.7% | 
7 | CCCOC(C(=O)OC1CCN(C)CC1)(c1ccccc1)c1ccccc1 | 8.97% | 
8 | CCCN1CCCC[C@H]1C(=O)Nc1c(C)cccc1C | 13.4% | 
9 | CCN(CC)C(=O)/C(C#N)=C/c1cc(O)c(O)c([N+](=O)[O-])c1 | 9.32% | 
10 | C[C@@H](CN(C)C)CN1c2ccccc2Sc2ccccc21 | 2.62% | 
11 | c1ccc(CNCCNCc2ccccc2)cc1 | 18.4% | 
12 | CC(C)(Oc1ccc(Cl)cc1)C(=O)O | 13% | 
13 | Nc1ccc(C(=O)O)cc1 | 26.6% | 
14 | CCCCCCCCCCCCCCCC[N+](C)(C)CC |  | 13.3 µM (active)
15 | CN(C/C=C/c1ccccc1)Cc1cccc2ccccc12 | -4.18% | 
16 | CCCCCCc1ccc(O)cc1O | 17% | 
17 | CC(C)(CO)[C@@H](O)C(=O)NCCCO | 25.3% | 
18 | c1ccc(OCc2ccc(CCCN3CCOCC3)cc2)cc1 | 15.8% | 
19 | C[C@H]1[C@H](NC(=O)/C(=N/OC(C)(C)C(=O)O)c2csc(N)n2)C(=O)N1S(=O)(=O)O (stereo in doubt) | 32.3% | 
20 | O=C(COc1ccc(Cl)cc1)N1CCN(Cc2ccc3c(c2)OCO3)CC1 | 4.95% | 

Row | Structure (SMILES) | activity change, negative = cytotoxic | Potency
21 | CC(=O)OCC(=O)[C@@]1(O)CC[C@H]2[C@@H]3CCC4=CC(=O)C=C[C@]4(C)[C@H]3[C@@H](O)C[C@@]21C | 19.7% | 
22 | Cc1cccc(C)c1NC(=O)CN1CCN(CCCC(c2ccc(F)cc2)c2ccc(F)cc2)CC1 | 12.8% | 
23 | CC(C)NC[C@@H](O)COc1cccc2ccccc12 | 0.181% | 
24 | CN1CCN(C(c2ccccc2)c2ccccc2)CC1 | 11.8% | 
25 | COc1ccc(OC)c(C(O)CNC(=O)CN)c1 (stereo not given) | 16.1% | 
26 | C#C[C@]1(OC(C)=O)CC[C@H]2[C@@H]3CCC4=C[C@@H](OC(C)=O)CC[C@@H]4[C@H]3CC[C@@]21C | 5.5% | 
27 | CNCC[C@@H](Oc1ccccc1C)c1ccccc1 | 14.4% | 
28 | COC(=O)[C@@H]1CC2=CC(=O)CC[C@]2(C)[C@@]23O[C@@H]2C[C@@]2(C)[C@@H](CC[C@@]24CCC(=O)O4)[C@H]13 | 8.34% | 
29 | COc1cc(-c2ccc(=O)[nH]n2)ccc1OC(F)F | 1.97% | 
30 | CCOC(=O)c1cccc(N)c1 | 10.2% | 
31 | C[C@H](O)C(=O)Nc1c(I)c(C(=O)NC(CO)CO)c(I)c(C(=O)NC(CO)CO)c1I | 34.5% | 
32 | CN(C(=O)CN(CCO)CC(=O)N(C)C(C)(C)Cc1ccccc1)C(C)(C)Cc1ccccc1 | 2.89% | 
33 | CC1(C)OC[C@@H](COC(=O)CCc2ccc(OC[C@@H](O)CNCCNC(=O)N3CCOCC3)cc2)O1 | 15.5% | 
34 | CCCCCCCCCCCCCCCCCC(=O)OCC(O)CO (stereo not given) | 14% | 
35 | CN(C)CCCOc1nn(Cc2ccccc2)c2ccccc12 | -6.54% | 
36 | CC1(C)O[C@@H]2C[C@H]3[C@@H]4C[C@H](F)C5=CC(=O)CC[C@]5(C)[C@H]4[C@@H](O)C[C@]3(C)[C@]2(C(=O)CO)O1 | 22.4% | 
37 | CC(O)C(=O)O (stereo not given) | 15% | 
38 | NC[C@H]1O[C@H](O[C@H]2[C@H](O)[C@@H](O[C@H]3O[C@H](CO)[C@@H](O)[C@H](N)[C@H]3O)[C@H](N)C[C@@H]2N)[C@H](N)[C@@H](O)[C@@H]1O | 2.51% [at 16.1 µM] | 
39 | CO/N=C1\CN(c2nc3c(cc2F)c(=O)c(C(=O)O)cn3C2CC2)CC1CN (stereo not given) | 7.82% | 
40 | C/C=C/c1ccc(OC)cc1 | 28.6% | 
